Screening results: PubChem BioAssay, several laboratories
Most compounds without a hit are left out; they make up all but 5.2% or so of the library.
ALR inh = inhibitors of human sulfhydryl oxidase ALR | P55789 | purified ALR, DTT oxidation, H2O2 HRP-luminol luminescence | inhibition, % (test concentration not listed) | hit rate 3.8% among 290,000 | AID 485317;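 active means mean replicate inhibition above about 79%, with every replicate also reaching it, limit read from the data; inconclusive means only one of the two criteria met; inactive means mean below limit and not every replicate reaching it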
CendR NRP1 mod = NRP-1/CendR interaction modulation. FAM-RPARPAR peptide binding to NRP-1, fluorescence polarization. inhibition, % at 25 µM. hit rate 0.85% among 360,000;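 active means inhibition or corrected inhibition above about 18%, plus a signal ratio from 0.5 to 1.5, limit read from the data, passing the limit was not always enough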
APOBEC3G inh = inhibitors of human APOBEC3G DNA deaminase | hit rate 0.28% among 330,000 | AID 493012 | recombinant A3G, ssDNA deamination FAM/TAMRA fluorescence | inhibition, % at 20 µM;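 active means inhibition of at least 40% at 20 µM, with no more than 30% in the related APOBEC3A deaminase screen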;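 further: plate controls were DMSO wells with A3G for no effect and wells lacking A3G enzyme for full effect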
Target sequence (Q9HC16 whole entry, looked up): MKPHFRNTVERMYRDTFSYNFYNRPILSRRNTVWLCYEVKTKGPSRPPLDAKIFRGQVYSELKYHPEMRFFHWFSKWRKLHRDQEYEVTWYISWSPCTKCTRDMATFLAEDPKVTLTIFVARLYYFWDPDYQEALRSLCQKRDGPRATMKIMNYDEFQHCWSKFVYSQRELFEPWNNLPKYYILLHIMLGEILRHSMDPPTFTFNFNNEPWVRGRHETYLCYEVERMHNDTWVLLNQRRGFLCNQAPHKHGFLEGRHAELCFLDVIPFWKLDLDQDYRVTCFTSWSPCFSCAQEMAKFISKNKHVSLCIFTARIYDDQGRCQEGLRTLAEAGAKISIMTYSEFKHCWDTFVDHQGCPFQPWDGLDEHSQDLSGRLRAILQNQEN
APOBEC3A inh = inhibitors of human APOBEC3A DNA deaminase; recombinant A3A, FAM/TAMRA ssDNA deamination fluorescence; inhibition, % at 20 µM; hit rate 0.41% among 330,000; AID 493011;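 active means at least 40% inhibition at 20 µM here, with at most 30% in a related deaminase screen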;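 further: plate controls were A3A with DMSO for no effect and wells lacking A3A enzyme for full effect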
Target sequence (P31941 whole entry, looked up): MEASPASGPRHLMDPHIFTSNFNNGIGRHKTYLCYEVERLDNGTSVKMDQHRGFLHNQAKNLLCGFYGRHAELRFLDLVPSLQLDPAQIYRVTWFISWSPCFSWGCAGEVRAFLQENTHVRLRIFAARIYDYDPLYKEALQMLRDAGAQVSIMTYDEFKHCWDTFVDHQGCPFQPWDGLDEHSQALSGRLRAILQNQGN
PfM18AAP inh = PfM18AAP enzyme inhibition | recombinant PfM18AAP, H-Glu-NHMec fluorogenic cleavage | inhibition, % at 7.35 µM | hit rate 1.2% among 290,000;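 active means inhibition above the campaign mean inhibition over all tested compounds plus 3 SD, cut at about 28% in these data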;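 further: 0% = plate median of test compound wells and 100% = 2 mM ZnCl2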
CR mimetic SO = caloric restriction mimetics inhibiting age-related superoxide in yeast; S. cerevisiae aged cells, superoxide DHE fluorescence; active compounds read low; superoxide response (% of plate mean), % at 10 µM; hit rate 0.18% among 330,000; AID 2690;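 active means superoxide response under a set limit, about three screen SD below normal, cut at about 65% in these data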;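 further: yeast aged for seven days with compound at 30 °C before DHE staining; 100% = average MFI of all compound-treated wells on the plate with controls excluded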
An asterisk follows results filed as active; ? = inconclusive; . = no result given.

SMILES	ALR inh	CendR NRP1 mod	APOBEC3G inh	APOBEC3A inh	PfM18AAP inh	CR mimetic SO
COC(CN(C(=O)CCl)C(C(=O)NC1CCCCC1)c1ccccc1C)OC (stereo not drawn)	77.1*	11.3	-4.8	-2.2	-0.6	100.5
CCc1cc(C(=O)c2ccc(OC)cc2)c(NC(=O)CC(C)(C)CC(=O)O)s1	80.8*	12.4	-0.9	0.9	2.1	94.9
N#CC1=C(N)n2c(s/c(=C\c3cccs3)c2=O)=C(C#N)C1c1cccs1 (stereo not drawn)	99.4*	-89.9	-6.8	0.0	4.6	113.8
Cc1ccccc1NC(=O)Nc1nnc(CC(=O)NCc2ccccc2)s1	-1.3	-2.1	4.4	1.6	-8.6	94.5
CCOC(=O)[C@@H]1[C@H]2COc3ccccc3[C@@H]2N2C(=O)N(c3cccc(Cl)c3)C(=O)[C@]12C	-5.7	27.6*	0.2	2.6	6.9	102.5
CN(C)c1ccc(NC(=S)c2ccccn2)cc1	97.6*	-0.7	.	.	12.0	82.9
COc1ccc(Oc2ccc(/C=C/C(=O)c3ccc(O)cc3)cc2[N+](=O)[O-])cc1	96.0*	-9.8	2.0	6.7	2.1	77.3
O=C1CCC(=O)N1CNc1ccc(Oc2ccccc2)cc1	98.4*	-8.8	-0.2	4.5	-1.2	76.5
Cc1cc(C)cc(C(=O)NCC(=O)OCC(=O)NCc2ccco2)c1	-0.4	-2.0	-4.6	1.4	31.5*	89.7
CC1=NN(C(N)=S)C(=O)C1N=Nc1ccc(O)cc1 (stereo not drawn)	.	-6.2	-7.3	-2.0	29.2*	.
CCOC(=O)COc1ccccc1-c1ccno1	-10.5	-14.5	0.6	0.3	1.6	99.0
CCOC(=O)c1ccc(NC(=O)C(C)Sc2nc(O)c(-c3ccccc3)c(=O)[nH]2)cc1 (stereo not drawn)	98.6*	-11.8	3.6	6.6	6.0	96.1
N/C(=N\O)c1ccc(Oc2ccccc2Cl)c([N+](=O)[O-])c1	98.1*	-2.9	5.4	2.8	-6.1	98.2
CCN1C(=NCc2ccco2)N[C@@H](c2cccc(C(F)(F)F)c2)C(C(=O)OC)=C1C	-6.4	-22.1	16.0	25.1	.	112.4
CSc1cccc(NC(=O)CNC(=O)c2ccc3c(c2)OCO3)c1	-11.4	-7.4	-6.8	-2.7	.	98.3
Cc1ccsc1CNC(=O)C1(C)CCCN1CC(C)C (stereo not drawn)	.	-4.2	.	.	.	.
Cc1ccc(C(=O)N(c2ccccn2)C(C)c2ccco2)cc1C (stereo not drawn)	97.1*	6.6	9.6	0.7	-1.8	107.6
CCOc1ccccc1C(=O)NCCCCCC(=O)O	-2.3	6.5	-1.2	-2.2	4.2	103.3
O=C(c1coc2ccc(O)cc12)C1CC1	16.5	19.1*	-1.5	6.6	8.5	88.3
O=C(N/N=C/c1ccc2c(c1)OCO2)c1cccc2ccccc12	.	29.9*	-4.6	-0.1	7.6	102.5
Oc1ccc(-c2ccccc2)cc1CN1CCCCCC1	27.2	-4.1	-5.9	-0.8	7.2	91.3
Cc1ccccc1-c1nc(CN2CCC(C(=O)NCCCN3CCCC(C)C3)CC2)c(C)o1 (stereo not drawn)	-7.8	7.2	-6.2	-4.6	-4.9	116.4
O=C(O)c1cccc2c(-c3ccccc3)c(-c3ccccc3)[nH]c12	98.2*	-3.4	-7.1	-2.6	-10.5	128.6
CCOC(=O)N1CCC(NC(=O)c2cc(C(=O)Nc3cccc(OC)c3)ccc2CO)CC1	16.6	15.7	-10.2	-6.1	-1.3	99.0
Cc1ccc(C(=O)N2CCN(c3ccc(C(F)(F)F)cn3)CC2)c(C)c1	-20.2	38.2*	-3.2	-0.3	-7.5	123.1
SMILES	ALR inh	CendR NRP1 mod	APOBEC3G inh	APOBEC3A inh	PfM18AAP inh	CR mimetic SO
Cc1ccc(S(=O)(=O)NNC(=O)Cc2cccn2C)cc1	16.6	4.5	-4.7	-0.1	9.0	96.8
CCOCCc1nnc(NC(=O)Cc2ccccc2)s1	-13.2	-8.8	-0.7	-1.4	-2.0	90.6
CC1CCCN(C(=S)Nc2ccc(F)cc2)C1 (stereo not drawn)	-1.9	8.9	0.0	3.8	2.9	95.4
COc1cc(C(=O)N/N=C/c2cccc(Oc3ccccc3)c2)ccc1O	84.9*	3.5	-6.2	0.4	1.0	103.6
CC(=O)c1ccccc1OC(=O)COc1ccc(Cl)cc1C	96.5*	.	-3.9	-1.5	12.2	103.2
CCOC(=O)N1CCC(N2C(=O)c3ccc(C(=O)Nc4ccc(F)cc4F)cc3C2=O)CC1	.	-11.9	2.1	2.4	2.6	92.9
CC(=O)Nc1ccc(NC(=O)C(C)OC(=O)COc2ccc(Nc3ccccc3)cc2)cc1 (stereo not drawn)	99.3*	2.7	6.2	12.6	.	112.0
Cc1sc2nc(CSC(C)C(=O)Nc3ccc(C(N)=O)cc3)[nH]c(=O)c2c1C (stereo not drawn)	99.6*	-47.0	4.6	5.2	.	106.1
O=C(Nc1ccccc1O)c1cc(S(=O)(=O)N2CCOCC2)c(Cl)cc1Cl	90.4*	-0.1	-4.4	-1.2	9.8	80.1
COc1ccc(C(=O)c2ccsc2N)cc1	38.2	142.8	-6.9	-4.0	11.0	93.1
O=C(Nc1nc(-c2ccc3c(c2)OCCO3)cs1)c1ccco1	29.7	-6.8	4.2	2.0	1.9	96.2
CC1CCN(CC(=O)Nc2nc(-c3ccccc3)cs2)CC1	-5.2	-2.6	-1.6	3.1	-11.8	104.0
O=[N+]([O-])c1cc([N+](=O)[O-])c(Oc2c(F)cccc2F)cc1NN1CCCCC1	.	-3.5	-3.7	-1.7	-17.8	104.3
CC(C)COC(=O)N(C)C[C@@H]1OCc2cnnn2CCCC(=O)N([C@@H](C)CO)C[C@@H]1C	.	-9.6	.	.	.	.
O=C(CCn1cncn1)N1CCCC(N2CCN(c3ccc(F)cc3)CC2)C1 (stereo not drawn)	38.8	24.7*	-10.3	-4.8	2.3	97.6
CC(=O)NCC1COc2ccccc2O1 (stereo not drawn)	0.0	-2.4	-6.1	-6.4	-6.4	102.2
Cc1ccc([C@H]2C[C@@H](n3cc(C4CC4)nn3)[C@H](O)CN2C(=O)c2cccs2)cc1	.	-5.4	.	.	.	.
Cc1ccc(/C=N/Nc2cc(C)nc(NCc3ccccc3)n2)cc1	.	-0.9	-3.0	-1.2	-0.1	95.6
CCOC(=O)c1ccc(NC(=O)C2(c3ccccc3)CCOCC2)cc1	-1.0	30.9*	-10.0	-3.1	-0.3	105.9
Cc1c(NC(=O)c2ccc(N3CCCC3)c([N+](=O)[O-])c2)cccc1-c1nc2ccccc2s1	.	-8.1	2.5	3.8	-2.5	86.8
CCOC(=O)c1ccc(S(=O)(=O)Nc2nc3cc(S(=O)(=O)NC4=NCCCCC4)ccc3s2)cc1	97.4*	-11.6	-14.3	2.1	-17.7	93.1
O=C(Nc1ccc(OC(F)(F)F)cc1)c1cnccn1	-5.2	-2.1	-0.8	-6.1	-10.1	102.8
CCOC(=O)CSC1=C(C#N)C(c2ccc(F)cc2)C(C(C)=O)=C(C)N1 (stereo not drawn)	20.4	-7.6	-0.6	1.3	18.5	103.1
Brc1cc2c(cc1COc1ccc(-c3nn[nH]n3)cc1)OCO2	98.1*	-7.4	-4.6	1.5	-3.0	117.7
CN(CCc1ccccn1)S(=O)(=O)c1ccc(F)cc1	4.8	0.0	0.9	3.2	-2.2	99.7
Cc1ccc(C(C(=O)NC2CCCC2)N(C(=O)CCC(=O)Nc2cc(C)on2)c2ccccc2)cc1 (stereo not drawn)	.	-3.4	1.7	2.8	-3.0	95.0
COc1ccc(NC(=O)c2c(-c3c(Cl)cccc3Cl)noc2C)c(OC)c1	0.0	25.5*	-0.7	0.3	-9.1	105.8
O=C(CSC1CC(=O)N(c2ccc(C(=O)O)cc2)C1=O)Nc1ccc(Cl)cc1 (stereo not drawn)	98.2*	2.0	-0.2	1.4	-30.5	96.1
CCn1c(CNC(=O)c2ccc(Cl)cc2)nnc1SCC(=O)N1CCOCC1	.	9.3	-4.4	-0.2	-4.5	89.9
CN(C)c1ccc(Nc2cc(Cl)ncn2)cc1	99.5*	6.1	-4.5	-10.0	-25.1	96.0
